Assay in all cases: DAPPL (digital affinity profiling via proximity ligation, sequencing); 10 mM Tris-HCl pH 7.5, 50 mM NaCl, 1 mM DTT, 4% glycerol, room temperature, 30 min; GST-TFs on glutathione beads, 16-mer random dsDNA library, 0.1% formaldehyde crosslink after washing; high values mean tight binding
One test concerns the target T1, FLI1 (Homo sapiens, UniProt Q01543 1-452).
T1 sequence: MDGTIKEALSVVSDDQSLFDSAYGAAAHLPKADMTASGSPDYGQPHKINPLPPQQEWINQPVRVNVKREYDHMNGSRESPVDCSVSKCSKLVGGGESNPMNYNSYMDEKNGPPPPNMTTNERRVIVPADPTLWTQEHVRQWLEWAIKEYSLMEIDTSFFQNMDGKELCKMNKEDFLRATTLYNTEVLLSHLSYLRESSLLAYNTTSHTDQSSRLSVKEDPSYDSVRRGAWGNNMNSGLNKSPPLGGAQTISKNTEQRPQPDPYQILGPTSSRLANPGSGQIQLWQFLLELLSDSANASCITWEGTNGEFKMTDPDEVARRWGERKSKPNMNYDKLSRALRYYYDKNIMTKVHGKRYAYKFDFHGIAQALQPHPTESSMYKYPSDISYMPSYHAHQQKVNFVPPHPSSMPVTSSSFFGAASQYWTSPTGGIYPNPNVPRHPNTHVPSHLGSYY
The note with it: protein: recombinant; tags: N-terminal GST; dsDNA, one strand shown. The gist of the method:
(§1)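 Beads coated with glutathione captured GST-fused human transcription factors that had been expressed in yeast, and the factors were then given DNA barcodes and pooled with a tag-only sample. The pools were incubated with 200 nmole of a random double-stranded 16-mer DNA library in Tris/NaCl/DTT/glycerol buffer for 30 min at room temperature, washed, crosslinked with 0.1% formaldehyde and proximity-ligated with BsaI/T4 ligase at 37 °C for 1 h. PCR amplification and Illumina NextSeq500 sequencing came last. Binding signal is each hexamer's read frequency for a factor divided by its frequency for the tag-only sample.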

The target in a further test is T2, ELK1 (Homo sapiens, UniProt P19419 1-428).
T2 sequence: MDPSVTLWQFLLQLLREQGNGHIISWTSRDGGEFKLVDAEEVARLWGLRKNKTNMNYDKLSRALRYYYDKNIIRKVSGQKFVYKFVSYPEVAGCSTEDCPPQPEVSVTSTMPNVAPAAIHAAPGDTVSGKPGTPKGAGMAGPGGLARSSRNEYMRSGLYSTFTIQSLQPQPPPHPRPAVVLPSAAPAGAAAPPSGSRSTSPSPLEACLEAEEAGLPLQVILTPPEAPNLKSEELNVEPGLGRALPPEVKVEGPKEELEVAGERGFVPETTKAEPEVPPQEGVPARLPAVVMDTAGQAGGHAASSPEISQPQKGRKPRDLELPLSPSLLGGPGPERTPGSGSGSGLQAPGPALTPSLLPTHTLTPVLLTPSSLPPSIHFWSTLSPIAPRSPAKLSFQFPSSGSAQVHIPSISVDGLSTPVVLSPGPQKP
As to conditions: protein: recombinant; tags: N-terminal GST; dsDNA, one strand shown. In short, it runs like this: as §1

In a further test the target is T3, GABPA (Homo sapiens, UniProt Q06546 1-454).
T3 sequence: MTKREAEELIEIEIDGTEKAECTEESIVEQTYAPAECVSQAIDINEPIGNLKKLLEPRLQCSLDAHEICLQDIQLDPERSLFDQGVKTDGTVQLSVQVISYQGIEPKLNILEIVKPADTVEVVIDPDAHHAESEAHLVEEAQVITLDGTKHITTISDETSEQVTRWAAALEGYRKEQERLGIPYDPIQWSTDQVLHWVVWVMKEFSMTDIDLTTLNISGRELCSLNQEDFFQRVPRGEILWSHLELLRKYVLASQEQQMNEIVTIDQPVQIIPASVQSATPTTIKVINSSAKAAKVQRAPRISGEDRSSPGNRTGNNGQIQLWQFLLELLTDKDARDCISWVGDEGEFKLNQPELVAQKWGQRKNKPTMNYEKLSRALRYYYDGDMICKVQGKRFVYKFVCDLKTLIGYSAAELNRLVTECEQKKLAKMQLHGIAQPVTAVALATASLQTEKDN
The note with it: protein: recombinant; tags: N-terminal GST; dsDNA, one strand shown. The gist of the method: as §1

The target of another test is T4, ERG (Homo sapiens, UniProt P11308 1-479).
T4 sequence: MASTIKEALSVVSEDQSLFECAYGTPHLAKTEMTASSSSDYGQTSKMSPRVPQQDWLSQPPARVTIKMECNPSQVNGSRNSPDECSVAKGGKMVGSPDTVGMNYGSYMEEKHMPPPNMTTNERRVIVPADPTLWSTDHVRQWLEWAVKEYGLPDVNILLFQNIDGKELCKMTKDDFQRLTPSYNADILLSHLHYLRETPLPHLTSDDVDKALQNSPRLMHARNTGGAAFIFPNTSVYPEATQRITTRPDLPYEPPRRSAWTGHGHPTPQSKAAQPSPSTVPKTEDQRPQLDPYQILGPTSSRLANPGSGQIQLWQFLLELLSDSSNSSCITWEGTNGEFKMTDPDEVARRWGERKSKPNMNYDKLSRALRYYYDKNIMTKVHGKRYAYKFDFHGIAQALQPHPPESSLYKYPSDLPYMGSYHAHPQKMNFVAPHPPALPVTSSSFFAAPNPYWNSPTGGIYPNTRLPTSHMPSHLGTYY
As to conditions: protein: recombinant; tags: N-terminal GST; dsDNA, one strand shown. In short, it runs like this: as §1

The target in the next test is ELF1 (Homo sapiens, UniProt P32519 1-619). The note with it: protein: recombinant; tags: N-terminal GST; dsDNA, one strand shown. In short, it runs like this: as §1
A further test has as its target T5, EHF (Homo sapiens, UniProt Q9NZC4 1-300).
T5 sequence: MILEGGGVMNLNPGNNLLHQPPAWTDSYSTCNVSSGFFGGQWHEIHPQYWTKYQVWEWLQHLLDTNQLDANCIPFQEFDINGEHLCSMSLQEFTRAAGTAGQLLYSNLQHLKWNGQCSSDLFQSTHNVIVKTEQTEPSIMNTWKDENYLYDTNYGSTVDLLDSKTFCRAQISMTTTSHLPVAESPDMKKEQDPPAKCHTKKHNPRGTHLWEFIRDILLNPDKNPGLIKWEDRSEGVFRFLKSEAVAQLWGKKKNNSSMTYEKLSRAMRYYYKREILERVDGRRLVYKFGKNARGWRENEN
As to conditions: protein: recombinant; tags: N-terminal GST; dsDNA, one strand shown. In short, it runs like this: as §1

The target of a further test is SPI1 (Homo sapiens, UniProt P17947 1-270). As to conditions: protein: recombinant; tags: N-terminal GST; dsDNA, one strand shown. In short, it runs like this: as §1
In the next test the target is SPIB (Homo sapiens, UniProt Q01892 1-262). As to conditions: protein: recombinant; tags: N-terminal GST; dsDNA, one strand shown. The gist of the method: as §1
A further test deals with T6, ELK3 (Homo sapiens, UniProt P41970 1-407).
T6 sequence: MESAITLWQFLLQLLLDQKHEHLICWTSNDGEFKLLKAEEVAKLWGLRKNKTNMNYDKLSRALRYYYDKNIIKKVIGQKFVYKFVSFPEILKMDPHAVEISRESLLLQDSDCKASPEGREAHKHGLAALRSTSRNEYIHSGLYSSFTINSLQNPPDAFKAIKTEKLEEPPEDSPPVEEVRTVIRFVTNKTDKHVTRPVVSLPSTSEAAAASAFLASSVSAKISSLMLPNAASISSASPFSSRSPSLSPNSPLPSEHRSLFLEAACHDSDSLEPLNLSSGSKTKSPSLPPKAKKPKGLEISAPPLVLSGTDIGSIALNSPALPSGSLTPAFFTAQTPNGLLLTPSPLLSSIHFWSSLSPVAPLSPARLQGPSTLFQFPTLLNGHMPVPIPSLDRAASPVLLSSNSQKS
The note with it: protein: recombinant; tags: N-terminal GST; dsDNA, one strand shown. The gist of the method: as §1

The next test concerns the target T7, FEV (Homo sapiens, UniProt Q99581 1-238).
T7 sequence: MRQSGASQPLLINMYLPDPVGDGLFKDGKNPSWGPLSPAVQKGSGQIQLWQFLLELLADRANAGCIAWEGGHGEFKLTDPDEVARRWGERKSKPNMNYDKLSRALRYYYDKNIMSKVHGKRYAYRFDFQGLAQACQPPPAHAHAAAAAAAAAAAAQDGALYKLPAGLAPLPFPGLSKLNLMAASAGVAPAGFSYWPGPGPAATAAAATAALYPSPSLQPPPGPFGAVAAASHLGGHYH
The note with it: protein: recombinant; tags: N-terminal GST; dsDNA, one strand shown. In short, it runs like this:
as §1

The target in a further test is ETV5 (Homo sapiens, UniProt P41161 1-510). As to conditions: protein: recombinant; tags: N-terminal GST; dsDNA, one strand shown. In short, it runs like this: as §1
For a further test, the target named is HSF1 (Homo sapiens, UniProt Q00613 1-529). The note with it: protein: recombinant; tags: N-terminal GST; chain copies: 3; dsDNA, one strand shown. In short, it runs like this: as §1
A further test deals with T8, SPIC (Homo sapiens, UniProt Q8N5J4 1-248).
T8 sequence: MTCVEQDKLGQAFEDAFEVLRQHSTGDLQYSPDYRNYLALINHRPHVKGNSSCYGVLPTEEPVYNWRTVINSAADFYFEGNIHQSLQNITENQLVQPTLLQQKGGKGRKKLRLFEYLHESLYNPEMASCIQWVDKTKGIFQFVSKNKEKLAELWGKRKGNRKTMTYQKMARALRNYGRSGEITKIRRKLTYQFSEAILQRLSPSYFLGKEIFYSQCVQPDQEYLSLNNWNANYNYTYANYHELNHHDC
As to conditions: protein: recombinant; tags: N-terminal GST; dsDNA, one strand shown. The gist of the method: as §1

The next test has as its target ELF4 (Homo sapiens, UniProt Q99607 1-663). The note with it: protein: recombinant; tags: N-terminal GST; dsDNA, one strand shown. The gist of the method:
as §1

A further test has as its target T9, ELK4 (Homo sapiens, UniProt P28324-2 1-405).
T9 sequence: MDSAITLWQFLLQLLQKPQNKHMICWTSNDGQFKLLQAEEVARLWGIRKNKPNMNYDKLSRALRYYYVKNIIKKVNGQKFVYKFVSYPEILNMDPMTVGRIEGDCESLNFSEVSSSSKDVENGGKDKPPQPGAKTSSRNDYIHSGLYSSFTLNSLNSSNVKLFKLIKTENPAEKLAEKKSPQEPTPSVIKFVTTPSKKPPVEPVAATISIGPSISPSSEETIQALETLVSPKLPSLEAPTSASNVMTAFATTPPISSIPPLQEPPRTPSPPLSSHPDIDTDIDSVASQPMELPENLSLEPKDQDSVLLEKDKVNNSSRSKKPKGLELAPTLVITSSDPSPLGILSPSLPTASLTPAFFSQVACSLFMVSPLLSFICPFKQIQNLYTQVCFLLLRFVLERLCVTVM
As to conditions: protein: recombinant; tags: N-terminal GST; dsDNA, one strand shown. The gist of the method: as §1

The target of the next test is T10, ETV2 (Homo sapiens, UniProt O00321 1-342).
T10 sequence: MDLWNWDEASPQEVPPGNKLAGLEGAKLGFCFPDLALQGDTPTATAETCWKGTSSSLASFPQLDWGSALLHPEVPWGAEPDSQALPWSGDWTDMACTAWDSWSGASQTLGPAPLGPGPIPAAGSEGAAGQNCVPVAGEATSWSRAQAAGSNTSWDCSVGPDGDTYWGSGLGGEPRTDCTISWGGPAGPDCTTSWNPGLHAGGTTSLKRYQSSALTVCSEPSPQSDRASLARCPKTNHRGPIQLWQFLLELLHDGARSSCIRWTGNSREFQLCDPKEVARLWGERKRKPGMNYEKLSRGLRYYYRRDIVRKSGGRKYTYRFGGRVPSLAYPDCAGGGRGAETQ
As to conditions: protein: recombinant; tags: N-terminal GST; dsDNA, one strand shown. The gist of the method:
as §1

The target of another test is T11, ELF3 (Homo sapiens, UniProt P78545 1-371).
T11 sequence: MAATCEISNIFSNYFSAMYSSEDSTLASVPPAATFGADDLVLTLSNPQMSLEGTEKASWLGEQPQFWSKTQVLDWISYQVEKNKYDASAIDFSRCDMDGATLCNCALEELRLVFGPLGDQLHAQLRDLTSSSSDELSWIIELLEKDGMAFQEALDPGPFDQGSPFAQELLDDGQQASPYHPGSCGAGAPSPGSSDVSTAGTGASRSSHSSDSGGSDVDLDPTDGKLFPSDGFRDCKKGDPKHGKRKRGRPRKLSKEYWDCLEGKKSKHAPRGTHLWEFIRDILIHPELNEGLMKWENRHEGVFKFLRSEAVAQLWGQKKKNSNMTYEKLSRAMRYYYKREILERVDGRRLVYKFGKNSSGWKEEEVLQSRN
As to conditions: protein: recombinant; tags: N-terminal GST; dsDNA, one strand shown. In short, it runs like this:
as §1

The target of a further test is CRX (Homo sapiens, UniProt O43186 1-299). The note with it: protein: recombinant; tags: N-terminal GST; dsDNA, one strand shown. In short, it runs like this: as §1
In another test the target is ETV1 (Homo sapiens, UniProt P50549 1-477). The note with it: protein: recombinant; tags: N-terminal GST; dsDNA, one strand shown. In short, it runs like this: as §1
ETV1, sequence (P50549 whole entry): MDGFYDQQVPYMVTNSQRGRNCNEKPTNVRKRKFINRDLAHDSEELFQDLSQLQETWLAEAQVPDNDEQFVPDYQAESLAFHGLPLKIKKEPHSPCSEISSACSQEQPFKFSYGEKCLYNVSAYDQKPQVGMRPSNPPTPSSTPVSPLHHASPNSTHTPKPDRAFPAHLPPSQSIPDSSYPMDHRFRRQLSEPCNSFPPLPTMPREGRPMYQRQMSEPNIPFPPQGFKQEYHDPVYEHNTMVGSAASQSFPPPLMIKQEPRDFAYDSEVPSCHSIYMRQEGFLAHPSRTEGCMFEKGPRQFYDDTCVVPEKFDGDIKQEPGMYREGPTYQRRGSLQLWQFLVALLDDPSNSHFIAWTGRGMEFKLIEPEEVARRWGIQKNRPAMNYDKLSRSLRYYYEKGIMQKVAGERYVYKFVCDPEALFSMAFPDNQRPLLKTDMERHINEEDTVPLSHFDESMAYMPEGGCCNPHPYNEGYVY

ELF1, sequence (P32519 whole entry): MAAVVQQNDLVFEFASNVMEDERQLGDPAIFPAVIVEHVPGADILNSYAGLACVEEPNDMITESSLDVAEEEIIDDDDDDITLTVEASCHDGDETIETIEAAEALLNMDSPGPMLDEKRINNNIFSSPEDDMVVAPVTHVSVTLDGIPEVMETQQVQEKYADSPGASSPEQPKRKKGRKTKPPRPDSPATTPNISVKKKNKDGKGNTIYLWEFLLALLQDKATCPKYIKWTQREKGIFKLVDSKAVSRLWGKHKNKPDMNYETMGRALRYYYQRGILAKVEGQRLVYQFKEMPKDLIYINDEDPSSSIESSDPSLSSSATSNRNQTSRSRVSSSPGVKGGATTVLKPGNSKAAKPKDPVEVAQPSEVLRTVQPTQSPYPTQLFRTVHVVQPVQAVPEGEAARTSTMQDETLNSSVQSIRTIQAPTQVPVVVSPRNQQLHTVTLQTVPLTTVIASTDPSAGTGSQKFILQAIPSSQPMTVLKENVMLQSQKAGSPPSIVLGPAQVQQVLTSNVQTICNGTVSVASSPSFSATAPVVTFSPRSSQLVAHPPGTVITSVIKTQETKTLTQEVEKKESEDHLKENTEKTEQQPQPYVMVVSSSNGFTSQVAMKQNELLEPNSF
ETV5, sequence (P41161 whole entry): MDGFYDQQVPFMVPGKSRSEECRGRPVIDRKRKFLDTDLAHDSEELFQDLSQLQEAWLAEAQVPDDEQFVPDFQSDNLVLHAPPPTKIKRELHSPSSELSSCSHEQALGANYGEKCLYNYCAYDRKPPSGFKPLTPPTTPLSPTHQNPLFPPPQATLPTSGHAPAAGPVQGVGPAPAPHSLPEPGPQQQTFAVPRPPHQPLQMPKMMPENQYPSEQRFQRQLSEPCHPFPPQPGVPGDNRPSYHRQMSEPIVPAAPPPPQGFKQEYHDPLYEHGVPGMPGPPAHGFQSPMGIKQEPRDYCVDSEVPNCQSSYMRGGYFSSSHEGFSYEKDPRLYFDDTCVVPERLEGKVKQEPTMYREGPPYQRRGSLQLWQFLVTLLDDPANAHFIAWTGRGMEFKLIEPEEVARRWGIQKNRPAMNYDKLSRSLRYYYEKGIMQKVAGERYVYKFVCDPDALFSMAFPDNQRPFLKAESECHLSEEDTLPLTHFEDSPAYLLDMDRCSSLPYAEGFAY
ELF4, sequence (Q99607 whole entry): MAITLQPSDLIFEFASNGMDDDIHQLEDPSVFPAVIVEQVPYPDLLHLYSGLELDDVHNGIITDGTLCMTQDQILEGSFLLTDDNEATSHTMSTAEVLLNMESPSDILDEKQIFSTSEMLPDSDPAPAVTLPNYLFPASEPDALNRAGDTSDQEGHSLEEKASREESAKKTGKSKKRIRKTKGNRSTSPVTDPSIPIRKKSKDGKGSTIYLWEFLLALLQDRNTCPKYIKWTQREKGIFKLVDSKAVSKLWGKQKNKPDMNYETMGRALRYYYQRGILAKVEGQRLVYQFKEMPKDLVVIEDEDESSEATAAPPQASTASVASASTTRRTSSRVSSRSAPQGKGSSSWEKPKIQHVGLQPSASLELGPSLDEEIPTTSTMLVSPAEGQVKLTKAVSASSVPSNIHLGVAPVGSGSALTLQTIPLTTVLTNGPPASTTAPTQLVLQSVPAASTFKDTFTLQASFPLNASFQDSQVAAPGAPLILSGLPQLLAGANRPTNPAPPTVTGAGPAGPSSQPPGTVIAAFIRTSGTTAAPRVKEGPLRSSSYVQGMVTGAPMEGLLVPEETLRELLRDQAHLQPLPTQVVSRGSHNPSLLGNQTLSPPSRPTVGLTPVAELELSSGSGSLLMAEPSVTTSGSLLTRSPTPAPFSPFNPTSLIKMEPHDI
CRX, sequence (O43186 whole entry): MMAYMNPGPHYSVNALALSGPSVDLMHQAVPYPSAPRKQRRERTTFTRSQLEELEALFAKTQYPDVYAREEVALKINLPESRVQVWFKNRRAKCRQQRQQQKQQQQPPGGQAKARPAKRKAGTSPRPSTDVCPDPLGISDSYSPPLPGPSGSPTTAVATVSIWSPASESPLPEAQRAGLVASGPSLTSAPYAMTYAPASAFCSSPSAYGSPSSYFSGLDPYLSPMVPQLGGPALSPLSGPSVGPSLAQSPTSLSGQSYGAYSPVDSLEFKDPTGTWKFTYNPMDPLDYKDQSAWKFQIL
SPIB, sequence (Q01892 whole entry): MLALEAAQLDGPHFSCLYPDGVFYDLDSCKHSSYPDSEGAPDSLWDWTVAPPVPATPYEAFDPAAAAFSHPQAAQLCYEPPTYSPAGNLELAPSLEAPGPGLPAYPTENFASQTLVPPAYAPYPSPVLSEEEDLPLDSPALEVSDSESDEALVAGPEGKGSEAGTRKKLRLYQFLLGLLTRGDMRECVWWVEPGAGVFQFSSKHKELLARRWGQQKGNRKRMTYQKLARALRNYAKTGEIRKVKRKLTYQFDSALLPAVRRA
HSF1, sequence (Q00613 whole entry): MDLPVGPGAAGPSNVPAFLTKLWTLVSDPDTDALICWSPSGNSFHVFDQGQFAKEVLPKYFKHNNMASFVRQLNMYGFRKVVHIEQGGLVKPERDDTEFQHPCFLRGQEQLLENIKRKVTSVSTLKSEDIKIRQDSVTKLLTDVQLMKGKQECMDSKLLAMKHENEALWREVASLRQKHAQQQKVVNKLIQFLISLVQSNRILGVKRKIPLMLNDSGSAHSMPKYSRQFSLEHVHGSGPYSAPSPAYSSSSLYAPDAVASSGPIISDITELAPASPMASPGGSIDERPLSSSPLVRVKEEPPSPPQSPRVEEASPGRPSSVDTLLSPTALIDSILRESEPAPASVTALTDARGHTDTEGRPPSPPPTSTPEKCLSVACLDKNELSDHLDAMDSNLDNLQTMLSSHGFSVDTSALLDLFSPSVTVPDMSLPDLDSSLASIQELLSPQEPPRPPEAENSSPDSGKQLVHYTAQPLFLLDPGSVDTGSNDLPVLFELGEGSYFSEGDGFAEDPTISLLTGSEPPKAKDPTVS

For the sequence CATCTG, the binding signal with FLI1 is 1.24 fold enrichment (6-mer frequency, TF over GST control); in the test with ELK1, 1.23 fold enrichment (6-mer frequency, TF over GST control); in the test with GABPA, 1.37 fold enrichment (6-mer frequency, TF over GST control); in the test with ERG, 1.16 fold enrichment (6-mer frequency, TF over GST control); in the test with ELF1, 1.33 fold enrichment (6-mer frequency, TF over GST control); in the test with EHF it was 1.31 fold enrichment (6-mer frequency, TF over GST control). In addition, the binding signal is 1.08 fold enrichment (6-mer frequency, TF over GST control) with SPI1; 1.28 fold enrichment (6-mer frequency, TF over GST control) with SPIB; 1.25 fold enrichment (6-mer frequency, TF over GST control) in the test with ELK3; 1.33 fold enrichment (6-mer frequency, TF over GST control) with FEV; 1.2 fold enrichment (6-mer frequency, TF over GST control) with ETV5; 1.25 fold enrichment (6-mer frequency, TF over GST control) with HSF1. The binding signal with SPIC is 1.28 fold enrichment (6-mer frequency, TF over GST control); in the test with ELF4, 1.25 fold enrichment (6-mer frequency, TF over GST control); with ELK4, 1.39 fold enrichment (6-mer frequency, TF over GST control); with ETV2 it was 1.16 fold enrichment (6-mer frequency, TF over GST control); with ELF3 it was 1.37 fold enrichment (6-mer frequency, TF over GST control); with CRX, 1.15 fold enrichment (6-mer frequency, TF over GST control). The binding signal with ETV1 is 1.31 fold enrichment (6-mer frequency, TF over GST control).
